Test results as given in PubChem BioAssay (NCATS).
Results filed as inconclusive are left out. A call without a number means that no potency is given here. Calls of active or inactive are those of the source. Calls come from the whole dose curve; as a rule, active = well fitted inhibition curve with a large enough effect; inconclusive = small, poorly fitted or top-dose-only effect; inactive = flat fitted curve, though single readings scatter.

experiment: P-glycoprotein substrates identified in KB-8-5-11 adenocarcinoma cell line, qHTS therapeutic library screen (AID 1346987); settings: KB-8-5-11 (P-gp overexpressing) viability, CellTiter-Glo, 72 h; series mostly up to 44.5 µM; note: nearly all actives have a fitted effect of over 65% in size
Procedure, shortened: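 Human cervical adenocarcinoma KB-8-5-11 cells, selected in colchicine to over-express P-gp and assayed without it, were exposed for 72 h to titrated compounds. An ATP-based luminescent viability signal gave AC50.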

**Q.** For `CC(O)/C=C/C1(O)C(C)C(O)C(O[C@@H]2O[C@H](CO)[C@@H](O)[C@H](O)[C@H]2O)CC1(C)C` (some centres not stated), which Potency is on record?
**A.** inactive

**Q.** For `COc1cc(/C=C/C(=O)O[C@H]2[C@H](O)[C@@H](CO)O[C@@]2(CO)O[C@H]2O[C@H](CO)[C@@H](O)[C@H](O)[C@H]2O)cc(OC)c1O`, which Potency is on record?
**A.** inactive

**Q.** Which Potency does the source give for `C=C1CC2C(C)(CCC(=O)O)C(C(C)(C)O)CCC2(C)C2(C(=O)OC)C(=O)C(C)(O)C(=O)C12C` (configuration not stated) here?
**A.** inactive

**Q.** With `CC1(C)CC[C@]2(C(=O)O[C@@H]3O[C@H](CO[C@@H]4O[C@H](CO)[C@@H](O)[C@H](O)[C@H]4O)[C@@H](O)[C@H](O[C@@H]4O[C@H](CO)[C@@H](O)[C@H](O)[C@H]4O)[C@H]3O)[C@H](O)C[C@]3(C)C(=CCC4[C@@]5(C)CC[C@H](O[C@@H]6OC[C@@H](O)[C@H](O)[C@H]6O)[C@@](C)(C(=O)O)C5CC[C@]43C)[C@@H]2C1` (some centres not stated) as the molecule, how does the outcome read?
**A.** inactive [at 9.29 µM]

**Q.** For `CC(C)CC(=O)O[C@@H]1O[C@H](CO)[C@@H](O[C@H]2O[C@H](C)[C@@H](N[C@H]3C=C(CO)[C@@H](O[C@H]4O[C@H](CO)[C@@H](O[C@H]5O[C@H](CO)[C@@H](O[C@H]6O[C@H](CO)[C@@H](O)[C@H](O)[C@H]6O)[C@H](O)[C@H]5O)[C@H](O)[C@H]4O)[C@H](O)[C@H]3O)[C@H](O)[C@H]2O)[C@H](O)[C@H]1O`, which activity change, negative = cytotoxicity is on record?
**A.** 8.1% [at 9.29 µM] (inactive)

**Q.** For `CC(=O)OC1C(O)C(C)(O)C(/C=C/C(=O)O)C2(C)CCCC(C)(C)C12` (configuration not stated), which Potency is on record?
**A.** inactive

**Q.** For `C[C@@H]1CCC2C(C)(C)[C@H](O)[C@H](O)C[C@]2(C)[C@@]12Cc1c(O)cc3c(c1O2)CN(CCCC(=O)O)C3=O` (some centres not stated), which Potency is on record?
**A.** inactive
